Assay outcomes: PubChem, National Center for Advancing Translational Sciences (NCATS)
Shown are actives, neighbours in structure and some others; about 6.2% of the full set was active somewhere.
ATXN2 expr inh: Primary qHTS for Inhibitors of ATXN expression. HEK-293 ATXN2-luciferase reporter, luminescence, 24 h. Potency, µM (top dose mostly 57 µM), for the others: at the top dose activity change, negative = inhibition, usual class: inhibitors. hit rate 0.72% among 360,000. AID 1745845, 2022; further: on the % scale 0 is the no-effect control and ±100 the full control effect; nearly all actives have a fitted effect of over 55% in size
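ATXN2-luciferase reporter cells (luciferase flanked by upstream and downstream ATXN2 gene portions) were treated 24 h at 37 °C with compounds at up to 57 uM. SteadyGlo luminescence gave expression; GF-AFC fluorescence gave viability.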
KB-3-1 cytotox: qHTS assay for MDR1-selective chemotherapeutics: Primary screen using the parental adenocarcinoma cell KB-3-1 | KB-3-1 viability, CellTiter-Glo ATP luminescence, 72 h | Potency, µM (titrated, usually from 46.1 µM), hits mostly cytotoxic | hit rate 1.4% among 400,000 | AID 1347075, 2019; further: on the % scale 0 is the no-effect control and ±100 the full control effect; nearly all actives have a fitted effect of over 60% in size
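KB-3-1 cells, DMEM (no phenol red) + 10% FBS; compound by pin transfer, 72 h, 37 °C. Readout: CellTiter-Glo luminescence after 10 min. Data normalized, curve-fitted.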
KB-V1 cytotox: qHTS assay for MDR1-selective chemotherapeutics: Primary screen using the drug-selected MDR subline cells KB-V1 | hit rate 3.4% among 400,000 | KB-V1 MDR cells viability, CellTiter-Glo, 72 h | AID 1347076, 2019 | Potency, µM (highest dose often 46.1 µM), usual class: cytotoxic; further: on the % scale 0 is the no-effect control and ±100 the full control effect; nearly all actives have a fitted effect of over 60% in size
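Readout: CellTiter-Glo luminescence, 10 min after addition. Cells: KB-V1 MDR subline, 72 h at 37 degrees C with compound. Analysis: corrected, normalized data fitted to concentration-effect curves.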
HT1080NT lethal: qHTS for induction of synthetic lethality in tumor cells producing 2HG: qHTS for the HT-1080-NT fibrosarcoma cell line. AID 686970, 2013. Potency, µM (highest dose often 46.1 µM), for the others: at the highest dose activity, negative = less viability, hits mostly cytotoxic. HT-1080-NT fibrosarcoma viability, CellTiter-Glo ATP luminescence, 48 h. hit rate 1.6% among 360,000;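 further: NT is the 2HG producing partner of a matched IDH1 knockdown line; 0% = DMSO-treated cells and -100% = media-only wells without cells; nearly all actives have a fitted effect of over 55% in size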
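750 cells/well, RPMI + 5% FBS; 2 h settle, compound pin-transfer, 48 h at 37 degrees C. CellTiter-Glo 10 min RT, luminescence. Normalized to DMSO and media-only wells.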
S2 tox: Viability Counterscreen for Primary qHTS for Inhibitors of ATXN expression | S2 cells (HEK-293 line with an ATXN2-luciferase reporter) viability, CellTiter-Fluor protease fluorescence, 24 h | Potency, µM (series often up to 56.7 µM), most hits filed as cytotoxic | hit rate 0.49% among 400,000 | AID 651635, 2014; further: nearly all actives have a fitted effect of over 40% in size
HT1080 IDH1KD tx: qHTS for induction of synthetic lethality in tumor cells producing 2HG: qHTS for the HT-1080-IDH1KD cell line. HT-1080 IDH1 knockdown viability, ATP luminescence, 48 h. Potency, µM (titrated, usually from 46.1 µM), without a hit: at the highest dose activity, negative = toxicity, hits mostly cytotoxic. hit rate 2% among 360,000;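 further: 0% = DMSO wells and -100% = cell-free medium wells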
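Luminescent ATP read-out (CellTiter-Glo, 10 min at room temperature) after 48 h compound exposure at 37 °C gave viability of IDH1-knockdown HT-1080 cells. Activity was normalised to DMSO and cell-free wells, then fitted as concentration-response curves.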
The depositor's hits bear a star; i = inactive; ? = inconclusive; . = not tested or not shown. The call rests on the fitted dose curve; in most records, active means well fitted curve in the direction sought with a large enough effect; inconclusive means small, poorly fitted or top-dose-only effect, or another doubt; inactive means no such curve, though single readings can be large; an effect the other way counts as inactive or inconclusive. Potency means the concentration at half of the fitted maximal effect.

SMILES | ATXN2 expr inh | KB-3-1 cytotox | KB-V1 cytotox | HT1080NT lethal | S2 tox | HT1080 IDH1KD tx
O=C(Nc1ccc(S(=O)(=O)N(Cc2ccccc2)c2ccccc2)cc1)c1ccc(F)cc1 | -20% | ? | ? | . | i | .
COc1ccc(OC)c(C2C=C(c3ccc(C)c(C)c3)Nc3nnnn32)c1 (centres undefined) | -28% | 6.5µM* | 6.5µM* | ? | i | ?
O=C(NNC(=S)Nc1ccccc1)c1cccc(Br)c1 | 36% | i | i | 12% | i | 6%
Cn1c(CSc2nnc(SCc3ccccc3)s2)nc2ccccc21 | 1% | i | 16µM* | 8% | i | -2%
Cc1c(C(=O)N2CCOc3ccccc3C2)sc2ncnc(NCCCN3CCOCC3)c12 | . | . | . | . | i | .
Cc1onc(-c2ccccc2Cl)c1C(=O)N(Cc1nc(-c2ccccc2)no1)C1CCCCC1 | -17% | ? | 18µM* | -8% | i | ?
Cc1ccc(-n2ncc(C(=O)NCc3ccc4c(c3)OCO4)c2C2CCN(C(=O)OC(C)(C)C)CC2)c(C)c1 | ? | i | i | . | ? | .
N#CCC1c2ccccc2CCN1C(=O)Nc1ccc(C(F)(F)F)cc1 (centres undefined) | -28% | i | i | ? | i | ?
Nc1nc2ccccc2cc1C(=O)NCc1ccc(-c2ccccc2)cc1 | . | 2.3µM* | 2.6µM* | ? | . | 1.3µM*
Cc1nn2c(N3CCOCC3)cc(C(C)C)nc2c1-c1ccccc1 | 2% | i | i | 6% | i | 11%
Cn1c(=NC(=O)c2ccc(S(=O)(=O)N3CCCc4ccccc43)cc2)sc2cc(S(C)(=O)=O)ccc21 | -5% | i | 3.7µM* | 3% | i | 0%
O=S1(=O)CCOCCCN1Cc1ccc(F)cc1 | . | i | i | . | . | .
Oc1ccc(Br)cc1-c1nc2cnccn2c1NC1CCCC1 | -16% | ? | 23µM* | -13% | i | -13%
CCOc1ccc(S(=O)(=O)N2CCN(C(=O)c3ccco3)CC2)cc1 | 1% | i | i | 2% | i | 12%
Cc1ccccc1C(=O)Nc1nnc2n1CCS2 | 13% | i | ? | . | i | .
Cc1ccc(S(=O)(=O)Nc2ccccc2/C=N/c2nc3ccccc3n2C)cc1 | ? | ? | i | ? | . | 21µM*
CS(=O)c1nc(-c2ccc(Br)cc2)cc(-c2ccccc2)c1C#N (centres undefined) | 13µM* | ? | ? | 5.6µM* | 20µM* | 3.5µM*
CC1=Nc2ccccc2/C1=C\c1sc(Nc2ccc(C)cc2)nc1O | -4% | ? | 1.5µM* | 0.92µM* | ? | 0.65µM*
COCCn1ccc2c(OCC(=O)Nc3cccc(C(F)(F)F)c3)cccc2c1=O | -11% | i | i | . | i | .
Cc1ccc(S(=O)(=O)N2CCN(Cc3cc(Br)ccc3O)CC2)cc1 | -27% | i | i | . | i | .
CO/N=C\CC(=O)Nc1ccc(Cl)c(Cl)c1 | -11% | 7.3µM* | ? | 8.2µM* | i | 6.5µM*
CCN(CC)c1ccc(/C=N/NC(=O)c2ccco2)c(O)c1 | ? | ? | i | ? | i | ?
CC(C)(C)NC(=O)C(c1ccco1)N(Cc1ccc(F)cc1)C(=O)c1snc(C(N)=O)c1N (centres undefined) | -11% | i | 18µM* | -4% | i | 2%
